The campaign covered roughly 5,500 compounds. About 2,000 (36%) were called active. Inconclusive results (about 18%) are left out. No stated cut-off is given here; in the data, active means normalized growth mostly below about 0.91 (no sharp cut-off); inconclusive means no clear call, values can overlap the other calls; inactive means mostly above about 0.92. The list shows a part of the results.
Assay: chemical genetic growth profiling, strain panel (AID 1159580);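 further: tested at 20 µM; growth read once vehicle control cultures reached saturation at 30 °C; 1 = growth at the plate median or of vehicle wells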
Conditions: S. cerevisiae deletion strains, growth OD

Measured: normalized growth

CN1CCC(=C2c3ccccc3C=Cc3ccccc32)CC1
inactive: locus YAL013W, strain DEP1, stronger effect = lower value 0.966 | locus YAL040C, strain CLN3, stronger effect = lower value 0.99 | locus YCL061C, strain MRC1 (second series), stronger effect = lower value 0.99 | locus YDR150W, strain NUM1, stronger effect = lower value 1 | locus YDR363W, strain ESC2, stronger effect = lower value 1 | locus YER002W, strain NOP16, stronger effect = lower value 0.995 | locus YGR078C, strain PAC10, stronger effect = lower value 1 | locus YGR229C, strain SMI1, stronger effect = lower value 0.959 | locus YHR030C, strain SLT2, stronger effect = lower value 0.965 | locus YHR079C, strain IRE1, stronger effect = lower value 0.967 | locus YJL095W, strain BCK1, stronger effect = lower value 0.968 | locus YJR066W, strain TOR1, stronger effect = lower value 0.942 | locus YLR113W, strain HOG1, stronger effect = lower value 0.942 | locus YMR307W, strain GAS1, stronger effect = lower value 1.01 | locus YNL175C, strain NOP13, stronger effect = lower value 0.986 | locus YNL183C, strain NPR1, stronger effect = lower value 0.914 | locus YNL197C, strain WHI3, stronger effect = lower value 1.01 | locus YNL224C, strain SQS1, stronger effect = lower value 0.995 | locus YNL322C, strain KRE1, stronger effect = lower value 0.993 | locus YOR083W, strain WHI5 (second series), stronger effect = lower value 1.01 | locus YOR231W, strain MKK1, stronger effect = lower value 0.965 | locus YPL055C, strain LGE1, stronger effect = lower value 0.973 | locus YPL256C, strain CLN2, stronger effect = lower value 0.932
